From PubChem BioAssay (Tox21)
Records with an inconclusive call do not appear. Entries that show only a call come without a potency. A number with no mark means an inactive call. Activity calls are given as the source filed them. Calls follow the shape of the dose curve; as a rule, active = well fitted cell-killing curve with a large enough effect in the repeat runs; inconclusive = weak or mixed curves, or effect the other way; inactive = flat fitted curve, though single readings scatter.

Test: qHTS assay to identify small molecule antagonists of the androgen receptor (AR) signaling pathway using the MDA cell line in the presence of 0.5 nM R1881 - cell viability counter screen (AID 1259242); also: nearly all actives have a fitted effect of over 45% in size
Settings: MDA-kb2 viability, CellTiter-Fluor protease fluorescence, 16 h; series mostly up to 92.4 µM
Source text: U.S. Tox21 Program National Center for Advancing Translational Sciences [NCATS] NIH Chemical Genomics Center [NCGC] U.S. Environmental Protection Agency [EPA] National Institutes of Environmental Health Sciences [NIEHS] National Toxicology Program [NTP] U.S. Food and Drug Administration [FDA] Tox21 Assay Overview: Androgen receptor (AR) is an important member of the nuclear receptor family. Its signaling plays a critical role in AR-dependent prostate cancer and other androgen related diseases. Considerable attention has been given in the past decades to develop methods to study and screen for the environmental chemicals that have the potential to interfere with metabolic homeostasis, reproduction, developmental and behavioral functions. Therefore AR binding assay for screening androgen antagonists can be used to identify potential endocrine disruptors. MDA-kb2 cells (from ATCC, deposited by Wilson et al.) were used to screen for AR inhibitors against Tox21 compound libraries. These cells are human breast carcinoma cells that were stably transfected with a luciferase reporter gene under control of the MMTV promoter that contains response elements for both androgen receptor (AR) and glucocorticoid receptor (GR). The current screening for identification of AR inhibitors against Tox21 libraries used lower concentration of (0.5 nM) R1881 as a stimulator. The cytotoxicity of the Tox21 compound libraries against MDA-kb2 cell line was tested by measuring live-cell protease activity using CellTiter-Fluor assay in the same wells.
Tox21 Assay Protocol Summary: MDA-kb2 cells (cells cultured without CO2) were dispensed at 3,000 cells/well in 4 uL of culture medium into white wall/solid-bottom 1536-well plates (Corning Life Sciences, Corning, NY) using a Multidrop Combi (ThermoFisher Scientific, Waltham, MA) dispenser. After the assay plates were incubated at a 37C and 0% CO2 for 5 hr, 23 nL of compounds dissolved in DMSO, positive controls or DMSO only was transferred to the assay plate by a Pintool station (Kalypsys, San Diego, CA). The transfer of compounds was followed by the addition of 1 uL of 0.5 nM (final concentration) agonist (R1881)/culture medium using a Flying Reagent Dispenser (FRD, Aurora Discovery, San Diego, CA). The plates were incubated at 37C and 0% CO2 for 16 hr. For cytotoxicity assay, 1 uL of CellTiter-Fluor reagent (Promega Corporation, Madison, WI) was added to each well using the FRD and after 30 min incubation at 37C and 0% CO2, The fluorescence intensity was measured using ViewLux plate reader (PerkinElmer, Shelton, CT).
Potency is read from the fitted curve at half-maximal effect.

Structure (SMILES)	Potency	viability change, negative = cytotoxic
Cn1sc(Cl)cc1=O	inactive	
c1ccc(CN2CCNCC2)cc1	inactive	
CCBr	inactive	
Clc1cc(Cl)c(Cl)c(Cl)c1	inactive	
CC(C)O.CC(C)O.OCCN(CCO)CCO.OCCN(CCO)CCO.[Ti]	inactive	
Nc1nc(N)nc(N)n1	inactive	
CC(=O)C(C)(C)C	inactive	
O=C(CCl)c1ccc(Cl)cc1Cl	inactive	
Brc1ccccc1	inactive	
O=C(O)CC(Cl)C(=O)O (stereo not given)	inactive	
CCO[C@H]1O[C@@H]2OC3(C)CC[C@H]4[C@H](C)CC[C@@H]([C@H]1C)[C@@]24OO3	inactive	
Nc1nc(=S)[nH][nH]1	inactive	
COc1c(C(C)(C)C)cc([N+](=O)[O-])c(C)c1[N+](=O)[O-]	inactive	
c1ccc(C2CC2)c(OCC2=NCCN2)c1	inactive	
Cl/C=C\Cl	inactive	
O=S1(=O)OC(c2cc(Br)c(O)c(Br)c2)(c2cc(Br)c(O)c(Br)c2)c2ccccc21	22.3 µM (active)	
O=C(CBr)Nc1ccc(Cl)cc1C(=O)c1ccccc1F	inactive	
CC1C(=O)C[C@]2(C(C)C)C[C@H]12 (stereo not given in full)	inactive	
Nc1ccc(N=Nc2ccc(-c3ccc(N=Nc4c(S(=O)(=O)O)cc5cc(S(=O)(=O)O)c(N=Nc6ccccc6)c(O)c5c4N)cc3)cc2)c(N)c1	inactive	
O=C(O)c1ccccc1C(=O)Nc1cccc2ccccc12	inactive	

Structure (SMILES)	Potency	viability change, negative = cytotoxic
C/C=C/C=O	inactive	
ClCc1ccccc1	inactive	
CCOC(=O)COc1cc(-c2nn(C)c(OC(F)F)c2Cl)c(F)cc1Cl	inactive	
S=C=NCc1ccccc1	inactive	
O=Cc1ccc(Cl)cc1Cl	inactive	
Brc1ccc(Oc2ccccc2)cc1	inactive	
ClCc1cccc(Cl)c1	inactive	
ClP(Cl)(Cl)(Cl)Cl	inactive	
O=C1CN=C(c2ccccc2)c2cc(Cl)ccc2N1CC1CC1	inactive	
CNC(C)Cc1ccccc1OC (stereo not given)	inactive	
CC1(C)[C@H](C=C(Cl)Cl)[C@@H]1C(=O)O[C@@H](C#N)c1cccc(Oc2ccccc2)c1	inactive	
CCOP(=O)(OCC)O/C(=C/Cl)c1ccc(Cl)cc1Cl	inactive	
C=CC(=O)OC(C)(C)C	inactive	
COC(=O)C(C)N(C(=O)Cc1ccccc1)c1c(C)cccc1C (stereo not given)	inactive	
CO[C@@H]1[C@H](OC(=O)NC(=O)CCl)CC[C@]2(CO2)[C@H]1[C@@]1(C)O[C@@H]1CC=C(C)C		-0.0338% [at 19 µM]
CC(C)=CCOc1c2occc2cc2ccc(=O)oc12	inactive	
CCC(Br)(CC)C(=O)NC(N)=O	inactive	
O=C(O)C(F)(F)C(F)(F)C(F)(F)C(F)(F)C(F)(F)C(F)(F)C(F)(F)C(F)(F)C(F)(F)F	inactive	
O=NN1CCNCC1	inactive	
CN1[C@@H]2CC[C@H]1CC(OC(=O)c1cc(Cl)cc(Cl)c1)C2 (stereo not given in full)	inactive	
